Assay results as given in PubChem BioAssay.
Active and inactive are the calls of the source. Unless noted, how the calls were made is not given here.

Key:
[1] = system: XIP peptide (Xip251-270) binding; assay: small-molecule binders of XIP peptide, primary screen, biochemical, small-molecule microarray, fluorescence 635/667 nm, 0.1 µg/mL protein (AID 1182); details: fluorescent protein binding, 635 nm, higher = more signal, called active from +8 up or from −8 down
XIP peptide (Xip251-270) = assay: small-molecule binders of XIP peptide, primary screen, biochemical, small-molecule microarray, fluorescence 635/667 nm, 0.5 µg/mL protein (AID 1183); details: small-molecule microarray binding, fluorescence 635 nm; higher = more signal
[2] = Plasmodium falciparum growth inhibition, primary screen, strain 3D7, DAPI fluorescence, 100 nL (AID 1184);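 further: parasites grown inside human red blood cells in medium with human serum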; details: P. falciparum 3D7 growth, 3 d, higher = more signal
[3] = biological target: Homeobox protein Hox-A13 (Mus musculus) (UniProt Q62424); assay: inhibitors of HoxA13-DNA binding, primary screen, biochemical, fluorescence polarization, labeled oligonucleotide (AID 1185); details: 15 min, higher = more signal, called active from +8 up or from −8 down
[4] = inhibitors of hydroxyurea-induced Chk1 phosphorylation, primary screen, imaging, HeLa, phospho-Chk1 antibody, percent positive cells (AID 1186); details: hydroxyurea-induced phospho-Chk1 immunofluorescence imaging, higher = more signal
[5] = inhibitors of hydroxyurea-induced Chk1 phosphorylation, primary screen, imaging, HeLa, phospho-Chk1 nuclear intensity (AID 1187); details: hydroxyurea-induced phospho-Chk1 immunofluorescence imaging, higher = more signal

Sequence of Homeobox protein Hox-A13 (Mus musculus) (Q62424 whole entry, looked up): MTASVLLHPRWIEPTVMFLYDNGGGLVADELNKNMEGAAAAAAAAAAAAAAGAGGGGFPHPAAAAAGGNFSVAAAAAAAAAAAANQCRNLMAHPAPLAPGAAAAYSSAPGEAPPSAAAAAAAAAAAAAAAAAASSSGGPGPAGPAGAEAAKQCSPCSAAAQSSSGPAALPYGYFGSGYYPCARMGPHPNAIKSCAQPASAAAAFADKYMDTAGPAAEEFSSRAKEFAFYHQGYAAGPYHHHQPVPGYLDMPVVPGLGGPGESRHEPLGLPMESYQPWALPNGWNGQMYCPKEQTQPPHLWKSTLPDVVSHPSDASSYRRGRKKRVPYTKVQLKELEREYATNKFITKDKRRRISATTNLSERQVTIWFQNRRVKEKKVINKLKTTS

SMILES	composite z-score [1]	composite z-score (XIP peptide (Xip251-270))	z-score [2]	z-score [3]	z-score [4]	z-score [5]
COCCCNC(=O)[C@@]1(Cc2ccccc2N=[N+]=[N-])N=C(c2ccc(OCCCO)cc2)O[C@H]1c1ccccc1N=[N+]=[N-]	0.0041 (inactive)	0.771	-2.43	-2.81 (inactive)	-0.559 (inactive)	-0.225 (inactive)
[N-]=[N+]=Nc1ccccc1[C@H]1OC(c2ccc(OCCCO)cc2)=N[C@@]1(Cc1ccccc1)C(=O)O	0.387 (inactive)	0.686	-1.23	-5.18 (inactive)	-0.48 (inactive)	-0.822 (inactive)
COc1ccc(C(O)C2C=CC3C(=O)NC(=O)C3N2Nc2ccccn2)c2ccccc12 (stereo unspecified)	0.123 (inactive)	-0.034	0.8	-1.97 (inactive)	0.141 (inactive)	-0.22 (inactive)
CN1C(=O)C2C=CC(C(O)c3ccc(I)cc3)N(N3CCCCC3)C2C1=O (stereo unspecified)	0.405 (inactive)	0.771	-0.378	-4.82 (inactive)	0.151 (inactive)	-0.062 (inactive)
CCOC(=O)[C@H]1C/C=C/C[C@H](C(=O)OCC)C(=O)O[C@H]2[C@@H](OC)O[C@H](CO)[C@@H](OC(=O)Nc3cccc(F)c3)[C@@H]2OC1=O	1.17 (inactive)	0.526	-1.73	-2.16 (inactive)	-0.197 (inactive)	-0.145 (inactive)
[N-]=[N+]=NCc1ccccc1C[C@]1(C(=O)NCC(O)CO)N=C(c2ccc(OCCCO)cc2)O[C@H]1c1ccccc1 (stereo partly specified)	0.417 (inactive)	-0.148	-0.836	-6.51 (inactive)	0.112 (inactive)	0.377 (inactive)
COc1ccc(C(O)C2C=CC3C(=O)N(c4ccccc4)C(=O)C3N2Nc2ccccc2F)cc1OCc1ccccc1 (stereo unspecified)	1.26 (inactive)	0.698	-0.193	-0.0495 (inactive)	-0.75 (inactive)	-1.22 (inactive)
O=C1O[C@@H](c2ccccc2)[C@@H](c2ccccc2)N2[C@@H](c3ccc(OCCO)cc3)[C@]3(C(=O)Nc4ccccc43)[C@@H](C(=O)NC[C@H](O)c3ccccc3)[C@H]12	1.29 (inactive)	0.345	0.0884	-5.41 (inactive)	0.167 (inactive)	0.696 (inactive)
[N-]=[N+]=Nc1ccccc1C[C@@]1(C(=O)NCCN2CCOCC2)N=C(c2ccc(OCCCO)cc2)O[C@@H]1c1ccccc1	0.58 (inactive)	0.827	-2.33	-4.23 (inactive)	-0.785 (inactive)	-1.11 (inactive)
CC(=O)NCCCC[C@@H]1NC(=O)[C@@H]2C[C@H](C(=O)NCCCCN(C)C)[C@H](c3cccc(OCCO)c3)N2C1=O	0.172 (inactive)	0.237	-0.363	-1.75 (inactive)	-0.281 (inactive)	-0.0329 (inactive)
[N-]=[N+]=NCc1ccccc1[C@@H]1OC(c2ccc(OCCCO)cc2)=N[C@]1(Cc1ccccc1N=[N+]=[N-])C(=O)N1CCOCC1	0.129 (inactive)	0.706	-2.03	-2.15 (inactive)	0.0823 (inactive)	0.515 (inactive)
[N-]=[N+]=NCc1ccccc1C[C@]1(C(=O)O)N=C(c2ccc(OCCCO)cc2)O[C@H]1c1ccccc1N=[N+]=[N-]	0.525 (inactive)	0.771	-1.57	-3.84 (inactive)	-0.1 (inactive)	0.16 (inactive)
CCOC(=O)C[C@H]1[C@H](OC(=O)c2cc3ccccc3oc2=O)[C@@H](NC(=O)Cc2ccc(OC)cc2)c2cc(OCCCO)ccc2N1C(=O)c1ccccc1	0.48 (inactive)	0.853	-1.9	-2.46 (inactive)	0.907 (inactive)	0.546 (inactive)
COc1ccc(C(O)C2C=CC3C(=O)N(C)C(=O)C3N2N2CCCCC2)c2ccccc12 (stereo unspecified)	0.591 (inactive)	0.637	-0.179	-4.89 (inactive)	0.294 (inactive)	0.312 (inactive)
CN(C)C(=O)[C@@]1(Cc2ccccc2)N=C(c2ccc(OCCCO)cc2)O[C@H]1c1ccccc1N=[N+]=[N-]	-0.111 (inactive)	0.651	-1.93	-4.88 (inactive)	-0.524 (inactive)	-0.793 (inactive)
O=C1OCCC/C=C\[C@H]2OC34C=CCN(Cn5nnc6ccccc65)C(=O)[C@H]3N(CCO)C(=O)[C@@H]4C12 (stereo partly specified)	-0.0143 (inactive)	0.96	-1.18	-4.72 (inactive)	0.0428 (inactive)	0.371 (inactive)
O=C1NC(=O)C2C1C=CC(C(O)C(c1ccccc1)c1ccccc1)N2Nc1ccc(Cl)cc1Cl (stereo unspecified)	0.69 (inactive)	-0.0049	-0.289	-4.15 (inactive)	0.735 (inactive)	0.889 (inactive)
CC1CC/C=C\[C@H]2OC34C=CCN(Cn5nnc6ccccc65)C(=O)[C@H]3N(C(CO)C(C)C)C(=O)[C@@H]4C2C(=O)O1 (stereo partly specified)	0.575 (inactive)	0.212	-0.918	-5.58 (inactive)	0.822 (inactive)	0.71 (inactive)
COc1cc2c(cc1OC)CN(C(=O)[C@H]1[C@@H]3C(=O)O[C@@H](c4ccccc4)[C@@H](c4ccccc4)N3[C@@H](c3ccc(O)cc3)[C@]13C(=O)Nc1ccc(C#CC4=CCCCC4)cc13)CC2	0.546 (inactive)	0.795	-2.08	1.4 (inactive)	0.138 (inactive)	0.352 (inactive)
COC(=O)C=C(CC(O)c1cccc(Cl)c1)OC (stereo unspecified)	0.633 (inactive)	0.744	-0.0951	-1.42 (inactive)	-1.22 (inactive)	-1.18 (inactive)
O=C1OCCC=C[C@H]2OC34C=CCN(CCN5CCOCC5)C(=O)[C@H]3N(CCCCCCO)C(=O)[C@@H]4C12 (stereo partly specified)	0.995 (inactive)	0.091	-0.0217	-5.15 (inactive)	-0.334 (inactive)	-0.109 (inactive)
C=C(COC)/C(=C/C[C@@H](OC(C)=O)c1ccc(OCCO)cc1)c1cc(C(=O)OC)ccc1OC	2.57 (inactive)	0.762	-3.06	-4.45 (inactive)	-0.307 (inactive)	-0.333 (inactive)
O=C(c1ccccc1)N1Cc2ccccc2[C@@H]2OC(c3ccc(OCCCO)cc3)=N[C@]2(Cc2ccccc2)C1=O	1.67 (inactive)	0.576	-2.2	1.01 (inactive)	0.103 (inactive)	-0.3 (inactive)
COCCOC(=O)N1C(=O)[C@@]2(c3cc(C#Cc4ccc(OC)cc4)ccc31)[C@H](C(=O)N1CCCCCCC1)[C@H]1C(=O)O[C@H](c3ccccc3)[C@H](c3ccccc3)N1[C@@H]2c1ccc(OCCO)cc1	2.79 (inactive)	0.635	-2	-15.8 (active)	-0.442 (inactive)	-0.617 (inactive)
Cc1ccc(S[C@]2(C(=O)NC(C)C)CC(=O)N(Cc3ccccc3Cl)[C@@H]2c2ccc(CO)cc2I)cc1	0.226 (inactive)	0.293	0.906	-3.31 (inactive)	0.244 (inactive)	0.723 (inactive)
COc1ccc([Si](C)(C)[C@@H]2[C@@H](CC(=O)N3Cc4ccccc4C[C@H]3CO)O[C@]3(C(=O)N(C)c4c(Br)cc(C)cc43)[C@H]2C)cc1	-0.223 (inactive)	0.565	-2.35	-4.06 (inactive)	-0.79 (inactive)	-0.12 (inactive)
